The sample as a whole holds a higher share of hits than the screen did.
Pf Dd2 inh – qHTS Primary assay for Inhibitors of Plasmodium falciparum Dd2 growth in vitro | P. falciparum Dd2 growth, SYBR Green, 72 h | Potency, µM (doses to about 28.9 µM), for inactives: at the highest dose activity, negative = inhibition, actives largely listed as inhibitors | 120,000 compounds, 4.3% hits; active = well fitted inhibition curve with a large enough effect;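 also: plate controls were DMSO vehicle for no effect and reference drug for full effect; nearly all actives have a fitted effect of over 65% in size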
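Readout: SYBR Green fluorescence, 485 nm excitation, 535 nm emission, after ~16 h lysis at 37C. Before that, Dd2-infected red cells (2.5% hematocrit) grew 72 h with compound, 29 uM top final concentration.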
* = called active by the depositor; i = inactive; [ ] = another dose, or the depositor's remark. Potency is read from the fitted curve at half-maximal effect.

SMILES	Pf Dd2 inh
Cc1ccc(NC(=O)c2cc(-c3ccc[nH]3)n[nH]2)cc1	i
COc1ccc(-c2nn(-c3ccccc3C)cc2CN2CCN(C)C(=O)[C@@H]2C)cc1F	i
O=C(Nc1sc2c(c1C(=O)Nc1ccccc1Cl)CCCC2)c1ccccc1F	4%
COCC(=O)N1CC[C@@H](CC(=O)O)[C@@H](CCN2CCC(n3c(=O)[nH]c4ccccc43)CC2)C1	34%
COc1ccccc1N1CCN(CCCNC(=O)c2cnn(-c3ccc(C)c(C)c3)c2C2CCN(C(=O)OC(C)(C)C)CC2)CC1	5.6µM*
CN1C(=O)C(CC(=O)NCCCN2CCc3ccccc3C2)=C2CCCCC21 (stereo not drawn)	-22%
Cc1cc(C(=O)N[C@@H]2CCC[C@@H](C(=O)NC3CC3)CC(=O)N(C)C2)nn1C	21%[44.1 µM]
CCc1nc2c(c(-c3ccc(Cl)cc3)n1)CCN(Cc1ccnn1C)CC2	i
CCOC(=O)c1c(C)oc2nc(C)nc(NCCCN3CCN(c4ccc(F)cc4)CC3)c12	11µM*
Cc1ccc(-n2c(C3CCN(C(=O)COc4ccc(Cl)cc4)CC3)n[nH]c2=O)cc1	0.89µM*
COC1CCOC2(CCN(S(=O)(=O)c3ccccc3)CC2)C1 (stereo not drawn)	24%
C=Cc1ccc(CSc2nc(-c3ccccc3C)nc3c2Cc2c(CO)cnc(C)c2O3)cc1	5.6µM*
CCOC(=O)c1ccccc1NC(=O)N(Cc1ccc(C)cc1)Cc1cccn1-c1nnc(N2CCCC2=O)s1	-19%
O=C(CC1CCCN(c2cnn(CC3CC3)c(=O)c2)C1)NC1CCCC1 (stereo not drawn)	i
CN(Cc1ccccc1)Cc1c(O)ccc2c(=O)c(-c3ccccc3)c(C(F)(F)F)oc12	4µM*
C[C@@H]1C(=O)O[C@H]2[C@H]1CC[C@@]1(C)Cc3sc(NC(=O)c4ccc(F)c(Cl)c4)nc3[C@@H](C)[C@H]21	11µM*
CCOC(=O)c1ccc(NC(=O)c2c(OCC)cc(=O)n3c2CCCC3)cc1	-12%
Cc1cccc([S+](=O)([O-])N2CCC3(CC2)OCCN(c2cccnc2)C3=O)c1	i
COc1ccc(CN2CCCC(c3nn(-c4ccccc4)c(=O)[nH]3)C2)cc1 (stereo not drawn)	-17%
CC(=O)Nc1ccc(CN2CC(N3CCc4ccccc43)C2)cc1	-12%
Cc1cnc(C(=O)N2CCC(N3C(=O)C4(CCCCC4)C3c3ccccc3)CC2)cn1 (stereo not drawn)	i
COc1cccc(C(=O)N2CCC(C(NC(=O)c3ccccc3)C(=O)NCc3ccco3)CC2)c1 (stereo not drawn)	8.9µM*
CC(=O)NC1(C)CCN(Cc2ccc(-c3cccc4ncccc34)cc2)C1 (stereo not drawn)	i
Cn1c(Cn2cccn2)nnc1C1CCCN(C(=O)c2cccc(F)c2)C1 (stereo not drawn)	6%
Cc1ccccc1-n1c(/C=C/c2c(C)n(C)c3ccccc23)nc2ccccc2c1=O	2.8µM*
SMILES	Pf Dd2 inh
COc1ccc(-n2nc3n(c2=O)CCN(CC2CCCCC2)C3)cc1	-15%
COc1ccc(-c2cn3c(n2)sc2cc(C(=O)NCc4cccc(F)c4)ccc23)cc1	20%
CCOc1ccccc1N1CCN(C(=O)[C@H]2CCC[C@H]2NC(=O)c2ccncc2)CC1	i
COC(=O)c1ccccc1NC(=O)Cn1ccn2nc(-c3ccc(F)cc3)c(CO)c2c1=O	-10%
Clc1ccc(CN2CCN(c3ncnc4sc5c(c34)CCCC5)CC2)cc1Cl	44%
CC1CCCCN1C(=O)CN1CCSc2ccccc21 (stereo not drawn)	33%
CCOc1ccc(NC(=O)C2CCN(c3nnc(C)c4c(C)n(-c5ccccc5)nc34)CC2)cc1	4%
COc1ccc(C(NC(=O)c2cccc(-n3cnnc3)n2)C2CC(O)C2)cn1 (stereo not drawn)	-12%
Cc1nc2c(C)cccc2cc1C(=O)N1CCC2(CCNCC2)CC1	-17%
COCCN1CC(CO)C2(CCN(Cc3cccc(C#N)c3)CC2)C1 (stereo not drawn)	-7%
Cc1cc(C(=O)N2CCC3(CCCN(CC4CCC4)C3=O)C2)nc(C)n1 (stereo not drawn)	-17%
COc1cc(CN2CCC[C@H]2c2nc(-c3ccc(-c4ccncc4)nc3)no2)cc(OC)c1OC	5µM*
Cn1ccnc1CNCC1(COc2cnccn2)C[C@@H](O)[C@@H](O)C1 (stereo partly drawn)	15%
CC(=O)N1Cc2ccccc2CC2(CCN(CC3CCCC3)CC2)C1	-26%
COCC(=O)N1CCN(C(=O)CSCC(=O)O)C[C@H]1C(=O)N[C@H]1CCCNC1=O	-17%[44.1 µM]
O=C(NCCSc1c[nH]c2ccccc12)c1ccc(Cl)cc1	-2%
CNC(=O)[C@@H]1CN(S(=O)(=O)c2c(C)noc2C)C[C@H]1C1CCN(C)CC1	33%
COc1ccc(CN2C(=O)COC[C@H]2C(=O)Nc2ccc(F)c(F)c2)cc1OC	11%
O=C1NC2(CCN(Cc3ccc(OC(F)(F)F)cc3)CC2)COc2ccccc21	2.2µM*
COC(=O)c1cc2sc(C)cc2n1Cc1cccc(OC)c1	10µM*
Cc1nnc(N2CCC(C(=O)NC(C)C)CC2)c2nn(-c3ccccc3)c(C)c12	9%
C[C@@H](NC(=O)c1cccn1C)c1c(-c2ccc(F)cc2)noc1C(=O)O	-17%[44.1 µM]
COCCN1CCC2(CCC1=O)CCN(C(=O)C1CCOCC1)CC2	-10%
NCCc1ccc(CN2CCC(Oc3ncccn3)CC2)cc1	-8%
Fc1cccc(Cc2noc(-c3nc(-c4ccc5c(c4)OCO5)no3)n2)c1	-4%
SMILES	Pf Dd2 inh
COc1cccc(C(=O)N2CC3CC(C2)[C@H]2CCCC(=O)N2C3)c1 (stereo partly drawn)	-5%
O=C(NC1CC1)C1COC2(CCN(C(=O)Cc3cccs3)CC2)N1C(=O)c1ccc(F)cc1 (stereo not drawn)	-30%
C[S+](=O)([O-])N1CC2(Cc3ccccc31)CN(C(=O)c1ccc(Cl)nc1)C2	-24%
Cc1ccc(N2CC(c3noc(-c4cccc(N(C)C)c4)n3)CC2=O)cc1 (stereo not drawn)	-23%
COc1ccc(Cl)cc1C(=O)N1C[C@@H](CO)[C@H](c2ccccn2)C1	22%
CCOc1ccc(Cl)cc1CN(C)c1cc(C2CC(O)C2)nc(N)n1 (stereo not drawn)	11µM*
O=C1C[C@@H]2CCN(C(=O)c3ccccc3)C[C@@H]2CCN1CCc1cnc[nH]1	6%[44.1 µM]
Cc1ccc(Cl)cc1-n1ncc2c(NCCCc3ccccc3)ncnc21	20%
O=C1CO[C@H]2CCN(Cc3ccncc3)CC[C@@H]2N1Cc1ccccc1	i
O=C(NCc1cc2ccc(F)cc2[nH]c1=O)C1CC2(CCNCC2)CN1 (stereo not drawn)	-6%
CCC(=O)N1CCN(c2nc3c(s2)CC(C(=O)Nc2cccc(C)c2C)CC3)CC1 (stereo not drawn)	4µM*
O=C(Nc1nccs1)c1ccc2c(c1)OCCN(c1ccccc1)C2	10µM*
CNC(=O)[C@@H]1C[C@@H](O)CN1C1CCN(C(=O)CC2CCCC2)CC1	-12%

Compound activity from PubChem BioAssay.
